Inhibition data for 26 molecules are collected here from PubChem BioAssay AID651636 (Sanford-Burnham Center for Chemical Genomics, 2012).

Screen size: about 360,000 compounds; about 3,000 (0.83%) were called active. No stated cut-off is given here; in the data, active means inhibition above about 38%; inactive means the rest. The sample as a whole holds a higher share of actives than the screen did.

For this experiment, the target named is G-protein coupled receptor 183 (Homo sapiens) (UniProt P32249). The experiment in a line: blockers of oxysterol-driven EBI2 arrestin signaling – cell-based, luminescence, 7a,25-OHC stimulation, uHTS, primary screen (AID 651636).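 Further: enzyme fragment complementation signal reports receptor beta-arrestin coupling in cells; 0% = agonist plus DMSO wells and 100% = wells without agonist.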 The following applies: EBI2 beta-arrestin recruitment, 7a,25-OHC stimulated, at 5 µM, hits give high values.
Sequence of G-protein coupled receptor 183 (Homo sapiens) (P32249 whole entry, looked up, the tested form may be a part): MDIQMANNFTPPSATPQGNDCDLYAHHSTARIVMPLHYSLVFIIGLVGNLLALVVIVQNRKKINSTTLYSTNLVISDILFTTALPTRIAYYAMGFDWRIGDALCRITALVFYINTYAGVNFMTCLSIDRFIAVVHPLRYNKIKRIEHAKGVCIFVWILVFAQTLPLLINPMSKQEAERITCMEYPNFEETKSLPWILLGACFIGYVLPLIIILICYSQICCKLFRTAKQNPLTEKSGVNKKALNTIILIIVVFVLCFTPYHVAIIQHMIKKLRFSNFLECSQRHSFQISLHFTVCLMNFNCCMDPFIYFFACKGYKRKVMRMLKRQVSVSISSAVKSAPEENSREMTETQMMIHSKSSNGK
Turning to `COC(=O)c1cccc(NS(C)(=O)=O)c1`, the inhibition was 1.19% (inactive). Regarding `COc1ccc(/C=N/N=C/c2c[nH]c(=O)c(C#N)c2Nc2ccccc2)cc1`, the inhibition is 90.2% (active). On to `COc1ccc(NC(=S)N2N=CCC2c2ccccc2)cc1` (stereo unspecified), for which the inhibition was 3.93% (inactive). For `Brc1ccc(/C=N/N2CCN(C3c4ccccc4-c4ccccc43)CC2)s1` the value was 6.47% (inactive); for `C=CCOc1ccc(/C=C/C(=O)OCC(=O)NC2CCCCCC2)cc1`, 0.205% (inactive). In the case of `Cc1nn(C)cc1/C=C1\CCC/C(=C\c2cn(C)nc2C)C1=O` it was 6.14% (inactive); in that of `Cc1ccc(-n2ncc3c(=O)n(-c4ccc(C)c(C)c4)c(-c4ccco4)nc32)cc1`, 51.2% (active). For `COc1ccccc1C(=O)Nc1ccc(OCC(=O)N2CCCCC2)cc1` the value was -5.13% (inactive); for `COc1cccc(NC(=O)CC2C(=O)NCCN2C(=S)Nc2ccc(F)cc2)c1` (stereo unspecified), 9.02% (inactive). Turning to `O=C(Cc1ccc(Cl)cc1)NCc1nc(-c2ccccc2)no1`, the inhibition is 4.5% (inactive).

As to `Cc1ccc(SCCC(=O)NC(C(C)C)C(C)C)cc1`, the inhibition was 5.4% (inactive).

As for `CN(C)C(CNC(=O)Cc1ccc([N+](=O)[O-])cc1)c1ccccc1` (stereo unspecified), the inhibition is -5.83% (inactive). In the case of `COc1ccc([C@H]2CC(=O)C=C(c3ccc(CO)cc3)C2)cc1`, the inhibition was 29.6% (inactive). For `CC1(C)OC(=O)C2=C(C[C@@H](C3CCCC3)O[C@@H]2c2ccc(Cl)cc2)O1` the value was -3.37% (inactive); for `O=C(OCc1nnc(-c2ccccc2)o1)c1cc(=O)[nH]c2ccccc12`, -5.82% (inactive); for `N#Cc1ccc(C2=CC(=O)C[C@H](c3ccc(Cl)cc3)C2)cc1`, 80.3% (active).

Regarding `COc1ccc(OC)c(C(=O)c2coc3ccc(OC)cc23)c1`, the inhibition is 5.5% (inactive). For `Cc1cc(C)cc(NC(=O)COc2coc(CN3CCN(c4ccccc4)CC3)cc2=O)c1` the value was -4.06% (inactive); for `COc1cc2c(cc1OC)CC1(CCCCC1)N=C2`, 7.31% (inactive). Consider `Cc1cccc(-c2nc(CS(=O)CC(=O)NC(C)CCc3ccccc3)c(C)o2)c1` (stereo unspecified), for which the inhibition was 0.721% (inactive). In the case of `COc1ccc2c(c1)c1nc3n(c(=O)c1n2CC(=O)Nc1ccccc1)CCS3` it was 8.84% (inactive).

Take `CC(=O)c1ccc(NC(=S)N(Cc2ccccc2)C(C)C2CC2)cc1` (stereo unspecified): the inhibition is -3.28% (inactive). As for `COc1ccc(OC)c(C(=O)c2coc3ccc(O)c(CN4CCOCC4)c23)c1`, the inhibition was 37% (active). Consider `CC(NC(=O)C1CCCN(S(=O)(=O)c2ccc(-n3cnnn3)cc2)C1)c1ccc(F)cc1` (stereo unspecified), for which the inhibition was -4.68% (inactive).

With `Cc1c(Br)ccc(NC(=O)COc2ccccc2C(N)=O)c1C`, the inhibition is -2.44% (inactive). `COC(=O)c1ccc(NC(=O)CSc2nnc(Cc3cccn3C)n2-c2ccc(F)cc2)cc1`: the inhibition is -2.09% (inactive).
